Assay results published in PMC7862700, “An all-to-all approach to the identification of sequence-specific readers for epigenetic DNA modifications on cytosine”.

Tests used:
Experiment in all cases: DAPPL (digital affinity profiling via proximity ligation, sequencing); 10 mM Tris-HCl pH 7.5, 50 mM NaCl, 1 mM DTT, 4% glycerol, room temperature, 30 min; GST-TFs on glutathione beads, 16-mer random dsDNA library, 0.1% formaldehyde crosslink after washing; high values mean tight binding
Conditions in all cases: protein: recombinant; tags: N-terminal GST; dsDNA, one strand shown
[1] = molecular target: T1, GABPA (Homo sapiens, UniProt Q06546 1-454)
T1 sequence: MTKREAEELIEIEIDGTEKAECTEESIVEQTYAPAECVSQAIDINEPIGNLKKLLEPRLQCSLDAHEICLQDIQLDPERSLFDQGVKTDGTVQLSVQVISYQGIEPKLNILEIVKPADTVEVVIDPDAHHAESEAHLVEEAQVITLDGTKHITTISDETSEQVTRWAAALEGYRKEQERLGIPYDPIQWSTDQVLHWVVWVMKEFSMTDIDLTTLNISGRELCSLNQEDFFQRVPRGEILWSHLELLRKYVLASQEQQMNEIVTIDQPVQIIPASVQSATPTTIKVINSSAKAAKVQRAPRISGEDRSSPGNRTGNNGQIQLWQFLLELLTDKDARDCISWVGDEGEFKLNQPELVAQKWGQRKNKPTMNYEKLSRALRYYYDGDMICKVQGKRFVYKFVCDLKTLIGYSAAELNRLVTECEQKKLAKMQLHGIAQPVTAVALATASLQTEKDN
In short: (§1)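 Beads coated with glutathione captured GST-fused human transcription factors that had been expressed in yeast, and the factors were then given DNA barcodes and pooled with a tag-only sample. The pools were incubated with 200 nmole of a random double-stranded 16-mer DNA library in Tris/NaCl/DTT/glycerol buffer for 30 min at room temperature, washed, crosslinked with 0.1% formaldehyde and proximity-ligated with BsaI/T4 ligase at 37 °C for 1 h. PCR amplification and Illumina NextSeq500 sequencing came last. Binding signal is each hexamer's read frequency for a factor divided by its frequency for the tag-only sample.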

[2] = molecular target: T2, EHF (Homo sapiens, UniProt Q9NZC4 1-300)
T2 sequence: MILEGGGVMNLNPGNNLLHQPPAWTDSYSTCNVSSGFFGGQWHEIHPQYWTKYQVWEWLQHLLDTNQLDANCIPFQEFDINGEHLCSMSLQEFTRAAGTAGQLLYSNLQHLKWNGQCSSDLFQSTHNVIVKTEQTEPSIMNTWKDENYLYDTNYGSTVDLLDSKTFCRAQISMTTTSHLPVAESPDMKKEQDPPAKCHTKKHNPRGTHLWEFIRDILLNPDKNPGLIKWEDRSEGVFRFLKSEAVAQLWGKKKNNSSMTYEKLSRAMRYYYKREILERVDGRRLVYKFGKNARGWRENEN
In short: as §1

[3] = molecular target: T3, ELK3 (Homo sapiens, UniProt P41970 1-407)
T3 sequence: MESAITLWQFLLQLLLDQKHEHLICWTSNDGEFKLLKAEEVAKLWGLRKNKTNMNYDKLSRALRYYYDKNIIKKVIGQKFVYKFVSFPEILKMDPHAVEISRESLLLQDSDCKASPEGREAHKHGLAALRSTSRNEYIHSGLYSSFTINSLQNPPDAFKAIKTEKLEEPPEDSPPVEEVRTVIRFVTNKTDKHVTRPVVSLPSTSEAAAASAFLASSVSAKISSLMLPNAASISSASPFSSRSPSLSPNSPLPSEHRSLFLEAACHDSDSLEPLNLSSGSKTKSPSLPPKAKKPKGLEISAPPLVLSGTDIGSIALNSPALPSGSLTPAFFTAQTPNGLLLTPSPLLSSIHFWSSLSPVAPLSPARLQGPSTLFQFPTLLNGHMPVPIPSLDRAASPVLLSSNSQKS
In short: as §1

[4] = molecular target: ETV5 (Homo sapiens, UniProt P41161 1-510)
Chain of ETV5 (P41161 whole entry): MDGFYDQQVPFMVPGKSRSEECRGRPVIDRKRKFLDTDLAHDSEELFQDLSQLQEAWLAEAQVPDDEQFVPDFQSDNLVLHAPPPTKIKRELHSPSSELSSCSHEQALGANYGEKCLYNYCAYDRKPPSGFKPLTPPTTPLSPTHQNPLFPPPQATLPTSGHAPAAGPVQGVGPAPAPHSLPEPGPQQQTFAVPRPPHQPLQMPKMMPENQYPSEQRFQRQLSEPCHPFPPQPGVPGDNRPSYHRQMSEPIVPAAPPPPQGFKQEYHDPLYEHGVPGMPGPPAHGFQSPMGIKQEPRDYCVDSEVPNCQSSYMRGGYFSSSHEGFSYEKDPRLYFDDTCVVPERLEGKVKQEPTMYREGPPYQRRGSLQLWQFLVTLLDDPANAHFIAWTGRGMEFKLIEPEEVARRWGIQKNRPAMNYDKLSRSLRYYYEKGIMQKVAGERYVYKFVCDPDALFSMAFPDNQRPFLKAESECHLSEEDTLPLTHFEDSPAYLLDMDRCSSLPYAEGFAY
In short: as §1

[5] = molecular target: T4, ELF3 (Homo sapiens, UniProt P78545 1-371)
T4 sequence: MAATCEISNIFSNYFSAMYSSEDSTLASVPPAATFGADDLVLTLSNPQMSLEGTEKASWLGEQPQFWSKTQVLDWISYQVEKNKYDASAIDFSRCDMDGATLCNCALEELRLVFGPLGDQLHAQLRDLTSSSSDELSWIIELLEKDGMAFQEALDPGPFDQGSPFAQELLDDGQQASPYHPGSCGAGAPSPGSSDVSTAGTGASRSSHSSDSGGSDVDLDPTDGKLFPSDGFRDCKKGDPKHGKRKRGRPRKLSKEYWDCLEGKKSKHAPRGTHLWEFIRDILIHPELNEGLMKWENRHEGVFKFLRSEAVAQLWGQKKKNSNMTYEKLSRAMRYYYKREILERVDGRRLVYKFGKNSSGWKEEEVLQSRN
In short: as §1

[6] = molecular target: ETV1 (Homo sapiens, UniProt P50549 1-477)
Chain of ETV1 (P50549 whole entry): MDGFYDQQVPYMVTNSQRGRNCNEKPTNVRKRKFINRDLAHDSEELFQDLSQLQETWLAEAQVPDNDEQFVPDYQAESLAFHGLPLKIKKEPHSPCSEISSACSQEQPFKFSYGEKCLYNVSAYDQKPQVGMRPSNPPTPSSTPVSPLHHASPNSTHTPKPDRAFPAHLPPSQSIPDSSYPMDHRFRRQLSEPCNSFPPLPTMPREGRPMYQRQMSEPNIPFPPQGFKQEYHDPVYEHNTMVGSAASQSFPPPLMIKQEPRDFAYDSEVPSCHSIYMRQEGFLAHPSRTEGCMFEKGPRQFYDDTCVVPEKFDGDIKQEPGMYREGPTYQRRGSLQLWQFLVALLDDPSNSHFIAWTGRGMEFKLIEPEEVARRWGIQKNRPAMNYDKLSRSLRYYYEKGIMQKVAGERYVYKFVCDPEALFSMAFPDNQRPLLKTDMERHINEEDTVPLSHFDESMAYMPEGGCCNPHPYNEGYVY
In short: as §1

[7] = molecular target: T5, ERF (Homo sapiens, UniProt P50548 1-548)
T5 sequence: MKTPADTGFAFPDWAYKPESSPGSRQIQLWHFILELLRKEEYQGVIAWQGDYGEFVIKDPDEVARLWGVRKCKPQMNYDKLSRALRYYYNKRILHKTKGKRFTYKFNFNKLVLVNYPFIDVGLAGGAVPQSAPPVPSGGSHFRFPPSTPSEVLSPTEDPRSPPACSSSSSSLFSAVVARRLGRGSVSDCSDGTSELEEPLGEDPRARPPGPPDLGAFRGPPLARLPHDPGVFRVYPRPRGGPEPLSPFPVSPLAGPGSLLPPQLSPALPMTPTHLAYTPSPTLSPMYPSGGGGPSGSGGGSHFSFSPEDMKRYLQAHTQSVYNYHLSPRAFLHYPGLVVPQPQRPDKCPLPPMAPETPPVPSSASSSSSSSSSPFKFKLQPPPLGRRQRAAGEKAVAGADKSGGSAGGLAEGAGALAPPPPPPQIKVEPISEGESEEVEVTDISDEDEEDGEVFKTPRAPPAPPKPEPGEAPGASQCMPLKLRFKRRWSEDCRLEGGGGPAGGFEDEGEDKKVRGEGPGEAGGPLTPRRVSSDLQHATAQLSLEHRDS
In short: as §1

[8] = molecular target: T6, ETS2 (Homo sapiens, UniProt P15036 1-469)
T6 sequence: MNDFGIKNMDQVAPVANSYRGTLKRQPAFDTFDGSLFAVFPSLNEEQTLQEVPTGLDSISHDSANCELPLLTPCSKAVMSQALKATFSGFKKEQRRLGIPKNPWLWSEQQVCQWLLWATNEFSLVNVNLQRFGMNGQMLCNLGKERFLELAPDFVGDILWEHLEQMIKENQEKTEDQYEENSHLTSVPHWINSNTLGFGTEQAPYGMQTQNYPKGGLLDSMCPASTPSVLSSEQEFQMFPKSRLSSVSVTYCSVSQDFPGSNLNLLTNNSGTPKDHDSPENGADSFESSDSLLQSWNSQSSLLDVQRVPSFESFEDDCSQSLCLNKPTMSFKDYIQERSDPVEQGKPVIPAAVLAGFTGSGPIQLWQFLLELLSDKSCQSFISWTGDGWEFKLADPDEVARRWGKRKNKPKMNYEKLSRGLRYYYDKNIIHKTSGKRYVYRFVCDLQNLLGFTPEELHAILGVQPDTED
In short: as §1

[9] = molecular target: T7, ETV3 (Homo sapiens, UniProt P41162-2 1-143)
T7 sequence: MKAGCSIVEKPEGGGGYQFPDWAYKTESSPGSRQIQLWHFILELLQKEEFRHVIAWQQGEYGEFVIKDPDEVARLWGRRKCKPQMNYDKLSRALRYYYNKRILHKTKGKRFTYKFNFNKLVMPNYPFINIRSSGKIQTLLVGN
In short: as §1

[10] = molecular target: ETV6 (Homo sapiens, UniProt P41212 1-452)
Chain of ETV6 (P41212 whole entry): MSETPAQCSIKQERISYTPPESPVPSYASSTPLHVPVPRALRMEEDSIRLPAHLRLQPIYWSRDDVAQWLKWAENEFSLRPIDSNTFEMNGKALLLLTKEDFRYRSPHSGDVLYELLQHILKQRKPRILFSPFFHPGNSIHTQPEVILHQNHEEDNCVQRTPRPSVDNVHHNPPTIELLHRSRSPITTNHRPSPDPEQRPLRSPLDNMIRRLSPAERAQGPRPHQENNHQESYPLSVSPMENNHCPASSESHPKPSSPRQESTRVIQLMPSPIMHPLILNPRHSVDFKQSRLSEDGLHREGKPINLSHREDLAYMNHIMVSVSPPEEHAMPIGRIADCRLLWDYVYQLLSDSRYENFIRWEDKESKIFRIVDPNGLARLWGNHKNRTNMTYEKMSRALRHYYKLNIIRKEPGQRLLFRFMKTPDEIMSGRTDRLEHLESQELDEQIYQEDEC
In short: as §1

[11] = molecular target: T8, ELK1 (Homo sapiens, UniProt P19419 1-428)
T8 sequence: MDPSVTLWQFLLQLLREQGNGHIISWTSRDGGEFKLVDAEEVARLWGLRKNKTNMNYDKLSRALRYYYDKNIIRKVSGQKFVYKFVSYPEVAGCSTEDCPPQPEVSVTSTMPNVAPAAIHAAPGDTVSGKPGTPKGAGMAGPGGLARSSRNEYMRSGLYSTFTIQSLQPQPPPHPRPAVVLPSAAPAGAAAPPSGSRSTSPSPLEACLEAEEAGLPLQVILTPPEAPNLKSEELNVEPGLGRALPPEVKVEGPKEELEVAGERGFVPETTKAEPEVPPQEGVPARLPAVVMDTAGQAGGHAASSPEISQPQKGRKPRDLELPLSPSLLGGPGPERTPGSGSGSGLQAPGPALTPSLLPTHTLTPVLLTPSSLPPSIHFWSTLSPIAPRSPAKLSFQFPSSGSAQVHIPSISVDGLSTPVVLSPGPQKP
In short: as §1

[12] = molecular target: T9, ERG (Homo sapiens, UniProt P11308 1-479)
T9 sequence: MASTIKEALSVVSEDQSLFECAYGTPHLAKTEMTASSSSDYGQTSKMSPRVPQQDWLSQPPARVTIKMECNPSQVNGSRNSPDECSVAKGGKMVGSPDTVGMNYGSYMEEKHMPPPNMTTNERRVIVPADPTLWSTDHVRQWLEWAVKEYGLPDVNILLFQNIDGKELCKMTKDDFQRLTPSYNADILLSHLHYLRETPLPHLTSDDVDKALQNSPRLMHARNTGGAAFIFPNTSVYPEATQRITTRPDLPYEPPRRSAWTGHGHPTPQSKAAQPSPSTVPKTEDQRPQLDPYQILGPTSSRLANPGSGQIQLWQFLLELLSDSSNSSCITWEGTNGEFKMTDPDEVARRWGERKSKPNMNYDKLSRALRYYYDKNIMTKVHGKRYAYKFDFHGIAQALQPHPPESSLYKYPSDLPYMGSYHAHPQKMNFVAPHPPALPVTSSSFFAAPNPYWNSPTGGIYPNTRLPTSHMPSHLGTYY
In short: as §1

[13] = molecular target: T10, SPIC (Homo sapiens, UniProt Q8N5J4 1-248)
T10 sequence: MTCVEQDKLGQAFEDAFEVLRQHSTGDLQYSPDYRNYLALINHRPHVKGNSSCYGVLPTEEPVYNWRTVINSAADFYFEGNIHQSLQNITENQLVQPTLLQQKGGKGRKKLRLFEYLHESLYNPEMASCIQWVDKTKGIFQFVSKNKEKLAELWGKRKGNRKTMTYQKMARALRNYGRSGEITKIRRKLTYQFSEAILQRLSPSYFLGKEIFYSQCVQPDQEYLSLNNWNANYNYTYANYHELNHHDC
In short: as §1

[14] = molecular target: ELF4 (Homo sapiens, UniProt Q99607 1-663)
Chain of ELF4 (Q99607 whole entry): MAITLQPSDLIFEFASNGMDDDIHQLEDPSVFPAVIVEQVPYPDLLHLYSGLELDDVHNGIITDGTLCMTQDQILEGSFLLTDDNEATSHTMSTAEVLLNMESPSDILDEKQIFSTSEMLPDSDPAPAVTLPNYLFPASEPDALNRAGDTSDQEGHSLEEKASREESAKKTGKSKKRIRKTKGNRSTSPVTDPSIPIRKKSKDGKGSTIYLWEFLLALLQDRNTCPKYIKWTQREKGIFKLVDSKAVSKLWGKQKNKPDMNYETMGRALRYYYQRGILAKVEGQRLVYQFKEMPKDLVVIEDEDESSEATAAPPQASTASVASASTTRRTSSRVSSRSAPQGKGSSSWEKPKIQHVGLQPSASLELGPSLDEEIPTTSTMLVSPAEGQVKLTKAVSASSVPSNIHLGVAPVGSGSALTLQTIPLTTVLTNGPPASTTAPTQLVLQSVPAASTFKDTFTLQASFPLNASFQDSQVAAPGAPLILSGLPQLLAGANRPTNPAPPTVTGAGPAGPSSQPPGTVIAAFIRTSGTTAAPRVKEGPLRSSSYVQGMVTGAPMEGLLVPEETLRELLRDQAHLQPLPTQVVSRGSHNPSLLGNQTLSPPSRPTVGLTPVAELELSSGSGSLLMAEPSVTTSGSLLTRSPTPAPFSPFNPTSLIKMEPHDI
In short: as §1

[15] = molecular target: T11, ELK4 (Homo sapiens, UniProt P28324-2 1-405)
T11 sequence: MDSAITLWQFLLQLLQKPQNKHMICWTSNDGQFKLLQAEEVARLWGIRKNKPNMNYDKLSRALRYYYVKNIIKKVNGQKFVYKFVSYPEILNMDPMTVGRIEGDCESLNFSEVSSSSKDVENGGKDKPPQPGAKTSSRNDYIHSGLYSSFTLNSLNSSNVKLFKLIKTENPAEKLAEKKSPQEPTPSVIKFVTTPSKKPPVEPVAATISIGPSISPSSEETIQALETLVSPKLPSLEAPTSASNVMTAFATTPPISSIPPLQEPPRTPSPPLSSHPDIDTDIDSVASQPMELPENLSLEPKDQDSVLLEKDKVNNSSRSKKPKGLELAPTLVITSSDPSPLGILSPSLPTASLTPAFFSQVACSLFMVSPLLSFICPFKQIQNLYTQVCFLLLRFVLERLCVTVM
In short: as §1

[16] = molecular target: T12, ETV3L (Homo sapiens, UniProt Q6ZN32 1-361)
T12 sequence: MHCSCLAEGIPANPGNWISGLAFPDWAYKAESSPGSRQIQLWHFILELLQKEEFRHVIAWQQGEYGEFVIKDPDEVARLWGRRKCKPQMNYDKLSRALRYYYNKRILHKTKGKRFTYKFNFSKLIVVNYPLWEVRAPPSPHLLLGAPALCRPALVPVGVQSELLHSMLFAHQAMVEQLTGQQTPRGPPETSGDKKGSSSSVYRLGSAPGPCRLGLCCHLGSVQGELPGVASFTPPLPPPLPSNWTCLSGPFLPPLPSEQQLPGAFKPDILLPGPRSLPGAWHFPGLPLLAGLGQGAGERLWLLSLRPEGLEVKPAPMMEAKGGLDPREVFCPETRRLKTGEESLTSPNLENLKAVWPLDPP
In short: as §1

[17] = molecular target: T13, SPDEF (Homo sapiens, UniProt O95238 1-335)
T13 sequence: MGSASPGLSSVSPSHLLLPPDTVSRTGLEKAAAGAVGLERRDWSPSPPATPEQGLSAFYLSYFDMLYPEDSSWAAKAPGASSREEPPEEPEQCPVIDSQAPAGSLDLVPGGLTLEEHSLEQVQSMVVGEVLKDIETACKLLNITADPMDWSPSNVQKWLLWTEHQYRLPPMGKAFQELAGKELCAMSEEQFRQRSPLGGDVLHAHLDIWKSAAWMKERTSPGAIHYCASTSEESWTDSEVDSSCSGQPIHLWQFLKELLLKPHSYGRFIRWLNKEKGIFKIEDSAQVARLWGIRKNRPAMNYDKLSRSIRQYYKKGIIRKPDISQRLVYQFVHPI
In short: as §1

Sequence | binding signal [1] | binding signal [2] | binding signal [3] | binding signal [4] | binding signal [5] | binding signal [6] | binding signal [7] | binding signal [8] | binding signal [9] | binding signal [10] | binding signal [11] | binding signal [12] | binding signal [13] | binding signal [14] | binding signal [15] | binding signal [16] | binding signal [17]
AGTAAA | 1.02 fold enrichment (6-mer frequency, TF over GST control) | 1.03 fold enrichment (6-mer frequency, TF over GST control) | 1.06 fold enrichment (6-mer frequency, TF over GST control) | 1.05 fold enrichment (6-mer frequency, TF over GST control) | 1.08 fold enrichment (6-mer frequency, TF over GST control) | 1.04 fold enrichment (6-mer frequency, TF over GST control) | 1.01 fold enrichment (6-mer frequency, TF over GST control) | 1.02 fold enrichment (6-mer frequency, TF over GST control) | 1.03 fold enrichment (6-mer frequency, TF over GST control) | 1.11 fold enrichment (6-mer frequency, TF over GST control) |  |  |  |  |  |  | 
TGGGTG |  | 1.01 fold enrichment (6-mer frequency, TF over GST control) |  | 1.02 fold enrichment (6-mer frequency, TF over GST control) | 1.03 fold enrichment (6-mer frequency, TF over GST control) |  | 1.06 fold enrichment (6-mer frequency, TF over GST control) | 1.07 fold enrichment (6-mer frequency, TF over GST control) | 1 fold enrichment (6-mer frequency, TF over GST control) | 1.21 fold enrichment (6-mer frequency, TF over GST control) | 1.09 fold enrichment (6-mer frequency, TF over GST control) | 1.01 fold enrichment (6-mer frequency, TF over GST control) | 1.03 fold enrichment (6-mer frequency, TF over GST control) | 1.01 fold enrichment (6-mer frequency, TF over GST control) | 1.07 fold enrichment (6-mer frequency, TF over GST control) | 1.08 fold enrichment (6-mer frequency, TF over GST control) | 1.01 fold enrichment (6-mer frequency, TF over GST control)
